From PubChem BioAssay (NCI)
This is part of a sample that, as a whole, favours compounds with a hit. Of some 83,000 tested, about 20% had one in any assay.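 Step 1: grow cells in 96-well plates. Step 2: add test compound at a single concentration. Step 3: incubate 48 h. Step 4: record percent growth.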 Activity calls are given as the source filed them. How the source made its calls: active means growth percent below 10; inactive means the rest.

What follows are molecules tested on EKVX NSCLC (assay: NCI-60 one-dose screen, 48 h (100 = growth as untreated, 0 = no growth, -100 = all killed)). Details: 10 µM unless noted.
With `CN1CCN(CCCNC(=O)c2c3c(n4ccccc24)C(=O)c2ncccc2C3=O)CC1` the growth was 24% (inactive).
With `CN1CCN(CC(=O)N(C)c2ccc(N=C(c3ccccc3)c3c(O)[nH]c4ccc([N+](=O)[O-])cc34)cc2)CC1` the growth was 94.2% (inactive).
For `CCCCCCCCNc1ncnc2c1ncn2Cc1nnc2c3ccccc3c(Cl)nn12`, the growth was 57.3% (inactive).
`CC/C(=C(/c1ccc(Cl)cc1)c1ccc(OCCCN(C)C)cc1)c1ccc(OC)cc1` was tested, and the growth was 91% (inactive).
`CCN(CC)CCCNC(=O)c1c2c(n3ccccc13)C(=O)c1ncccc1C2=O` was tested, and the growth was -84.5% (active).
In the case of `CCCn1cnc2c(c1=N)C(c1ccc(Cl)cc1)c1sc3c(F)cccc3c1O2` (stereo not given), the growth is reported as 80% (inactive).
In the case of `Cc1ccc(C23CCC(=O)N2CCc2cncn23)cc1` (stereo not given), the growth is reported as 104% (inactive).
In the case of `O=C(COc1ccc(/C=C2\Oc3ccccc3C2=O)cc1)Nc1nccs1`, the growth is reported as 84% (inactive).
`Cc1c(C(=O)C(SC(=S)N2CCOCC2)SC(=S)N2CCOCC2)nnn1-c1ccc([N+](=O)[O-])cc1` was tested, and the growth was 113% (inactive).
With `O=[N+]([O-])c1ccc(Oc2cccc3c(Oc4ccc([N+](=O)[O-])cc4[N+](=O)[O-])cccc23)c([N+](=O)[O-])c1` the growth was 77.7% (inactive).
For `CN(C)CCOc1ccc(/C(=C(/CCCCCCCCCC[P+](c2ccccc2)(c2ccccc2)c2ccccc2)c2ccccc2)c2ccccc2)cc1`, the growth was -86.1% (active).
For `CC1(C)CC[C@]2(CO)CC[C@]3(C)C(=CC[C@@H]4[C@@]5(C)CCNCC(C)(C)[C@@H]5CC[C@]43C)[C@@H]2C1`, the growth was 97.5% (inactive).
`O=c1oc2ccccc2cc1-c1nn(-c2ccccc2)cc1/C=N/Nc1nc(-c2ccccc2)c(N=Nc2ccccc2)s1` was tested, and the growth was 82.3% (inactive).
With `COc1cc(/C=C2\CN(S(=O)(=O)c3ccc(C)cc3)C/C(=C\c3cc(CN4CCCC4)c(O)c(OC)c3)C2=O)cc(CN2CCCC2)c1O` the growth was 0.183% (active).
With `Nc1ccc(Cl)c2c(=O)c3ccccc3[nH]c12` the growth was 75.2% (inactive).
In the case of `COC(=O)c1sc(-c2ccc(C)cc2)cc1O`, the growth is reported as 101% (inactive).
For `CCOC(=O)CSc1nc2sc3c(c2c(=O)n1-c1ccccc1)CCCCC3`, the growth was 103% (inactive).
In the case of `O=C1NCCS(=O)(=O)/C1=C\C=C\c1cccc(C(F)(F)F)c1`, the growth is reported as 82.3% (inactive).
With `COc1cc(/C=C2\C(=O)N(CCOc3cc(O)c4c(=O)cc(-c5ccccc5)oc4c3)c3ccccc32)cc(OC)c1O` the growth was 83.2% (inactive).
For `CNC1=C([N+](=O)[O-])C(c2ccc(OC)cc2)C(C#N)=C(c2ccc[nH]2)O1` (stereo not given), the growth was 99.7% (inactive).
With `COc1cccc2cc(N(C)c3ncnc4ccccc34)ccc12` the growth was 43.8% (inactive).
With `Cc1[nH]c(C(=O)Nc2ccc(C(N)=O)cc2OC(C)C)c(Cl)c1Cl` the growth was 86.3% (inactive).
With `Nc1nc(N)c2c(n1)NC(c1cccc(Nc3ccnc4cc(C(F)(F)F)ccc34)c1)CC(c1ccc(Cl)cc1)=N2` (stereo not given) the growth was 50.8% (inactive).
`COC1=C(OC)C(=O)C(CCCCCCCCCCO)=C(C)C1=O` was tested, and the growth was 89.8% (inactive).
With `O=C1c2c(c3c4cccnc4[nH]c3c3ccc4ccccc4c23)C(=O)N1O` the growth was 97.7% (inactive).
In the case of `CCN1CCN(C(=O)[C@]23CC[C@@H](C)[C@H](C)[C@@H]2C2=CC[C@@H]4[C@@]5(C)C/C(=C/c6ccncc6)C(=O)C(C)(C)[C@@H]5CC[C@@]4(C)[C@]2(C)CC3)CC1`, the growth is reported as 43.7% (inactive).
For `C=CC(=O)Nc1ccc2ncnc(Nc3cccc(NS(=O)(=O)CCC)c3Cl)c2c1`, the growth was 51.8% (inactive).
With `COc1ccccc1/C=C/C1=C(C)CCC(c2ccccc2OC)C1C` (stereo not given) the growth was 35% (inactive).
In the case of `CN(C)CCOc1nc2c3cc([N+](=O)[O-])ccc3nn2c2ccccc12`, the growth is reported as 67.3% (inactive).
For `COc1ccc(-c2nc(SCCC(C)C)nc(N/N=C(/C)c3ccc(N)cc3)c2C#N)cc1`, the growth was 93.4% (inactive).
For `O=C(c1ccccc1)[C@@H](c1ccccc1)[C@]1(O)C(=O)Nc2ccccc21`, the growth was 105% (inactive).
In the case of `CCOC(=O)C1=C(c2ccccc2)N=C2SC=C(c3cccc([N+](=O)[O-])c3)N2C1c1ccc(O)cc1` (stereo not given), the growth is reported as 99.3% (inactive).
`Cn1nc(-c2ccc(Cl)cc2)nc2c(=O)n(C)c(=O)nc1-2` was tested, and the growth was -31.2% (active).
With `COC1CC(O)C2=C(CC3C(/C(C)=C\CC=C(C)C)CCC3(C)O2)C1=O` (stereo not given) the growth was 105% (inactive).
`COc1cc(C(=O)/C=C/c2c(-c3cccs3)nc3sc(C)cn23)cc(OC)c1OC` was tested, and the growth was 13.4% (inactive).
`CSc1nc(N)c2c(n1)NC(c1ccccc1)C1CCc3ccccc3C1=N2` (stereo not given) was tested, and the growth was 40.9% (inactive).
For `COC(=O)c1c(C)nc(C)c2c1C(=O)C(Br)=C(NCCCCO)C2=O`, the growth was 62.2% (inactive).
With `COc1ccc(S(=O)(=O)Oc2ccc(-c3sc4cc(OS(=O)(=O)c5ccc(OC)cc5)ccc4c3C(=O)c3ccc(OCCN4CCCCC4)cc3)cc2)cc1` the growth was 97% (inactive).
With `C=C(c1ccc(C(=O)O)c(F)c1)c1cc2c(cc1C)C(C)(C)C=CC2(C)C` the growth was 69.9% (inactive).
For `COc1cc(C2=Nc3c(N)nc(N)nc3NC(c3cccc(Nc4ccnc5cc(C(F)(F)F)ccc45)c3)C2)cc(OC)c1OC` (stereo not given), the growth was 66% (inactive).
